# Sampled rows, rich in hits. Any-hit rate of the full collection: about 14%.
# Pf growth 96h = P. falciparum growth inhibition at 96 hour, primary screen for plastid delayed-death inhibitors. P. falciparum luciferase reporter growth, 96 h. actives 6.9% (n = 320,000). Potency, µM (doses to about 28.7 µM), for the others: top-dose activity change, negative = inhibition, hits mostly inhibitors. AID 504834; note: potency is the fitted concentration of half-maximal effect
#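 Parasite growth measured via integrated firefly luciferase reporter in P. falciparum. Infected erythrocytes at 2% hematocrit, 0.05% parasitemia final were treated 96 hours at 37 C under 5% CO2, and luminescence was read.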
# HCV inhibitor = blocks hepatitis C virus | Huh7.5.1 HCVcc-Cre infection, luciferase reporter, 44 h | Potency, µM (doses to about 41.8 µM), for the others: at the top dose activity change, negative = inhibition, hits mostly inhibitors | actives 3.4% (n = 340,000); note: potency is the fitted concentration of half-maximal effect
#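 Whole-lifecycle infectious HCVcc-Cre system; cells 1,000/well, compound then virus (~0.5 moi) added 4 h after plating, 44 h culture. Luciferase read 15 sec following 15 min substrate incubation, room temp.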
# Lassa entry inh = Lassa virus entry inhibition. Lassa virus pseudotype entry inhibition, cell reporter. Potency, µM (titrated, usually from 37.9 µM), for the others: at the highest dose activity change, negative = inhibition, hits mostly inhibitors. actives 1.2% (n = 300,000). AID 540256; calls by dose curve; tested in HEK293 cells; note: potency is the fitted concentration of half-maximal effect; nearly all actives have a fitted effect of over 50% in size
# HCMV inh = human cytomegalovirus inhibition; activity change, negative = inhibition, % at 57.5 µM; AID 1259415; HFF cells, HCMV-luciferase reporter, 72 h; hits give low values; actives 4.5% (n = 410,000); in the data active = activity change below about -60%; inconclusive = no clear call, values can overlap the other calls; inactive = above about -39%
#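 HFF cells seeded 16 h at 37C, treated with compounds, infected with luciferase-reporter HCMV at MOI 1 PFU/cell; luciferase read at 72 h post infection, normalized to buffer-only and Salinomycin controls.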
# Pf growth 48h = inhibits P. falciparum growth in the first generation, 48 h; P. falciparum luciferase growth in erythrocytes, 48 h; Potency, µM (top dose mostly 28.7 µM), for the others: at the highest dose activity change, negative = inhibition, actives largely listed as inhibitors; actives 5.9% (n = 310,000); AID 504832; note: potency is the fitted concentration of half-maximal effect
#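 In quantitative HTS format, infected erythrocytes bearing luciferase-reporter parasites were treated for a single generation at 37 C. Luminescence after adding detection reagent served as the growth measure.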
# Marburg entry inh = Marburg virus entry inhibition | Marburg virus pseudotyped entry inhibition, cell reporter | Potency, µM (titrated, usually from 37.8 µM), without a hit: top-dose activity change, negative = inhibition, usual class: inhibitors | actives 1.8% (n = 300,000) | AID 540276; calls by dose curve; tested in HEK293 cells; note: potency is the fitted concentration of half-maximal effect
# * marks the source's active call; other numbers are inactive results; ? = inconclusive; . = no result shown; [ ] = remark or other dose. Unless noted, calls come from the whole dose curve; as a rule, active = well fitted inhibition curve with a large enough effect; inconclusive = small, poorly fitted or top-dose-only effect, or another doubt; inactive = no such curve, though single readings can be large or run the other way. % is set by controls: 0 for no effect and ±100 for the full control effect.
SMILES,Pf growth 96h,HCV inhibitor,Lassa entry inh,HCMV inh,Pf growth 48h,Marburg entry inh
CCC(=O)N1CCCc2cc(S(=O)(=O)N3CCC(C(=O)NC4CCCCC4)CC3)ccc21,.,.,-19.8%[46.1 µM],-17.7,.,.
CCn1c(=O)c2c(nc3n2CC(C)CN3CCc2ccccc2)n(C)c1=O (stereo unspecified),8.28µM*,-28.4%,?,-9.5,11.7µM*,?
COC(=O)c1ccc(-n2c(C)cc(/C=N/Nc3nc(C)cc(=O)[nH]3)c2C)cc1,13.1µM*,?,.,0.0,8.28µM*,.
COC(=O)c1[nH]c2ccc(C)cc2c1NC(=O)CN1CCN(c2ccccc2)CC1,.,?,?,-64.5*,10.4µM*,?
Cn1c(CO)c(-c2ccccc2)c2cc([N+](=O)[O-])ccc21,12.9%,10µM*,3.1%,-37.2,9.6%,-0.1%
COCCOC(=O)c1c(-c2ccccc2)c(-c2ccccc2)nn(C)c1=O,.,.,-14.8%[46.1 µM],35.8,.,-1.0%[46.1 µM]
CCCCc1ccc(C2C3=C(CC(C)(C)CC3=O)NC3=C2C(=O)c2ccccc23)cc1 (stereo unspecified),?,12.6µM*,?,-86.0*,13.1µM*,?
N[C@@H](Cn1ccc(=O)c(O)c1)C(=O)O,.,.,?,.,.,1.2%
NC(C(=O)O)C1ON=C(Cl)C1O (stereo unspecified),.,?,-11.8%,-85.9*,.,-1.8%
Cc1[nH]c2ccccc2c1/C=C/C(=O)c1ccccc1,116.4%,?,?,37.6,26.3%,-32.4%
CSCCC(NC(=O)c1ccccc1)C(=O)O (stereo unspecified),0.0%,13.4%,3.4%[46.1 µM],-31.8,3.1%,-12.4%[46.1 µM]
Cc1ncoc1C(=O)N1CCCC(C(=O)c2cccc(C(F)(F)F)c2)C1 (stereo unspecified),?,11.7%,.,?,2.2%,.
Cn1c(Oc2ccc(F)cc2)c(C=O)c2ccccc21,?,-23.5%,8.9%[46.1 µM],-31.9,?,?
Cc1cc(-c2ccc(C(C)C)c(S(=O)(=O)N3CCN(c4ccccn4)CC3)c2)on1,?,11.2µM*,.,0.0,?,.
CN1CCN(c2ccccc2NC(=O)c2cc3c(s2)-c2ccccc2OC3)CC1,?,-10.9%,.,-1.8,10.4µM*,.
Cc1cc(N2CC(C)OC(C)C2)nc2ccccc12 (stereo unspecified),9.3%,?,2.0%,-80.4*,92.9%,18.3%[46.1 µM]
CN(C)CCCNC(=O)/C(=C\c1ccc(-c2ccc(Br)cc2)o1)NC(=O)c1ccccc1,?,?,?,?,10.4µM*,?
CC1(C)C(=O)N(CC(=O)Nc2ccc(Cl)cc2)c2ccccc21,.,.,-13.6%[46.1 µM],16.5,.,.
COCCn1c(SCc2cccc([N+](=O)[O-])c2)nc2ccccc2c1=O,?,11.2µM*,?,?,9.28µM*,?
CCCNCc1cc(OC)c(OCC(=O)NCCc2ccccc2)cc1Br,?,?,1.5%,-3.6,?,?
CCCCCCCC(=O)Nc1cc(C(=O)NCc2ccc(C)cc2)ccc1N1CCC2(CC1)CC(c1ccccc1)=NO2,?,10.1%,.,-7.4,-15.2%,.
Cc1ccc2oc(=O)n(CC(=O)OC(C)C)c2c1,10.4µM*,9.3%,12.8%,2.9,0.0%,-5.8%
CN(C)c1ccc(CNc2nc3cc(-c4ccc(F)cc4)sc3c(=O)n2C)cc1,.,.,.,-85.7*,.,.
COc1cc(CNCc2ccccn2)ccc1OCc1ccccc1Cl,?,?,-17.9%,-66.8*,?,?
CCOCCCNC(=O)C(c1ccc(C)cc1)N(Cc1ccc2c(c1)OCO2)C(=O)c1ccccc1O (stereo unspecified),.,.,-25.2%[46.1 µM],1.7,.,?
SMILES,Pf growth 96h,HCV inhibitor,Lassa entry inh,HCMV inh,Pf growth 48h,Marburg entry inh
CC(C)NC(=O)C1(C)CSCC(=O)N1CCOc1ccccc1 (stereo unspecified),.,.,.,-2.0,.,.
CCC(CC)C(=O)c1c[nH]c(C(=O)NCc2cccnc2)c1,58.7%,-10.0%,?,-5.4,-9.6%,-21.9%
COc1cc(NC(=O)c2ccc([N+](=O)[O-])o2)ccc1NC(=O)c1cccs1,38.8%,?,?,-4.4,?,?
CC(=O)c1ccc(NC(=S)NC(C)c2ccc(Cl)cc2Cl)cc1 (stereo unspecified),?,-7.9%,?,22.4,2.33µM*,-17.5%
COC(=O)c1cc(O)cc(OC)c1C(=O)c1c(O)cc(C)cc1O,5.22µM*,2.6%,.,28.0,?,.
Cc1c(C(=O)Nc2ccc(Cc3ccncc3)cc2)cccc1[N+](=O)[O-],25.7%,-13.6%,1.1%,-78.8*,?,?
Cc1ccc(S(=O)(=O)CC(CN2CCOCC2)N2CCOCC2)cc1 (stereo unspecified),-17.8%,15.0%,-3.7%,-15.4,-0.2%,?
Cc1cc(-n2c(C)nc3ccccc3c2=O)ccc1NC(=O)C(F)(F)F,.,.,-10.5%[46.1 µM],-11.2,.,.
Cc1ccc(C(=O)N2CCN(c3ccc(NC(=O)c4ccc(Br)o4)cc3)CC2)cc1,.,10µM*,?,?,10.4µM*,?
COc1cc(CN2CCN(C(=O)CC(C)C)CC2)c([N+](=O)[O-])cc1OC,31.9%,-13.2%,-6.2%[46.1 µM],15.4,-2.2%,-13.1%[46.1 µM]
Cc1ccc(NC(=O)CN(C)C(=O)c2cc(-c3ccco3)nc3ccccc23)cc1,?,?,-19.7%,-11.9,10.4µM*,-15.9%[46.1 µM]
CC(=O)c1cccc(NC(=O)c2c(C)nn(-c3ccc(F)cc3)c2-n2cccc2)c1,.,.,18.9%[46.1 µM],-10.7,.,.
CCN(CC)CCOC(c1ccccc1)c1ccc(C)cc1 (stereo unspecified),?,?,?,-19.7,?,8.91µM*
COc1cccc(CN(C(=O)c2ccc(C(C)(C)C)cc2)C2CCS(=O)(=O)C2)c1 (stereo unspecified),.,.,-13.4%[46.1 µM],14.9,.,-18.6%[46.1 µM]
O=C(CN(C(=O)c1ccc(Cl)cc1)C1CCCCC1)Nc1ccc(Cl)c([N+](=O)[O-])c1,9.28µM*,?,?,?,?,?
CCCOc1ccc(C(=O)Nc2cc(S(=O)(=O)N3CCOCC3)ccc2N2CCOCC2)cc1,?,?,.,0.0,11.7µM*,.
COc1ccc(NC(=O)CN(C)C(=O)CCC2CCCC2)cc1,-3.9%,-7.3%,-1.9%[46.1 µM],-29.1,12.9%,-0.4%[46.1 µM]
CC(/C=N/NC(=O)c1nnn(-c2nonc2N)c1CN1CCCCC1)=C\c1ccccc1,9.28µM*,-12.0%,.,17.5,?,.
CC(C)(C)c1ccc(C(=O)N2CCCN(c3ccc([N+](=O)[O-])cn3)CC2)cc1,11.7µM*,?,.,-28.5,?,.
O=C1CN(S(=O)(=O)Cc2ccccc2)C[C@H]2[C@H](c3ccc(Br)cc3)[C@H](CO)N12,.,.,.,-0.8,.,.

# Assay outcomes: PubChem, National Center for Advancing Translational Sciences (NCATS)
